From PubChem BioAssay (NCI)
Several values for one entry are separate records, joined by “and”; a condition that tells them apart may be missing. Equal values may be shown once. Compounds without any hit were thinned out: in the full panel of roughly 79,000, 15% have a hit. Where a structure was tested more than once in an assay, its records may differ in their call. Activity calls are given as the source filed them. No stated cut-off is given here; in the data, active means growth inhibition above about 70%; inactive means the rest.

Experiments:
[1] = NCI Yeast Anticancer Drug Screen. Data for the rad50 strain (AID 155);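 further: 0% = growth of vehicle-only cultures of the same strain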; conditions: S. cerevisiae rad50 strain growth inhibition, stronger effect = higher value
How it was run: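 Compounds were tested on a yeast strain with an engineered DNA damage repair alteration; the reported value is growth inhibition normalised to vehicle treatment.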

[2] = NCI Yeast Anticancer Drug Screen. Data for the mec2-1 strain (AID 157); conditions: S. cerevisiae mec2-1 strain, stronger effect = higher value
How it was run: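 Each compound was tested on mec2-1 yeast, a strain altered in DNA damage repair or cell cycle control. Growth inhibition is reported relative to vehicle.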

[3] = NCI Yeast Anticancer Drug Screen. Data for the sgs1 mgt1 strain (AID 161);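 further: 0% = growth of cultures given vehicle only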; conditions: S. cerevisiae sgs1 mgt1 strain, stronger effect = higher value
How it was run: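 Inhibition of yeast growth, normalised to vehicle-treated controls, is reported for a strain bearing genetic alterations in DNA damage repair.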

[4] = NCI Yeast Anticancer Drug Screen. Data for the cln2 rad14 strain (AID 165);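 further: 0% = growth equal to vehicle treated cultures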; conditions: S. cerevisiae cln2 rad14 strain, stronger effect = higher value
How it was run: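 Test compounds were added to cln2 rad14 yeast cultures; inhibition of growth was then determined by comparison with vehicle treatment.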

[5] = NCI Yeast Anticancer Drug Screen. Data for the bub3 strain (AID 167); conditions: S. cerevisiae bub3 mutant strain, stronger effect = higher value
How it was run: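 Growth of a checkpoint-deficient yeast mutant is measured after compound exposure. Values represent inhibition relative to vehicle.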

[6] = NCI Yeast Anticancer Drug Screen. Data for the mlh1 rad18 strain (AID 175); conditions: S. cerevisiae mlh1 rad18 strain growth inhibition, stronger effect = higher value
How it was run: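 Inhibition values reflect reduced growth of mutant yeast versus vehicle-treated controls following compound exposure; the mutations affect DNA damage repair.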

[7] = at 5.0 µM (retest, dose inferred, filed as 0.5)
[8] = at 50.0 µM (retest, dose inferred, filed as 5.0)

## COc1cc2c3c(c1)-c1c(ccc(OC)c1OC)CC3N(CCCl)CC2 (configuration not stated)
[1]; [7]
  growth inhibition: 15% (inactive)
[1]; [8]
  growth inhibition: 92% (active)
[1]; at 50.0 µM
  growth inhibition: 87% (active)
[2]; [7]
  growth inhibition: 11% (inactive)
[2]; [8]
  growth inhibition: 69% (inactive)
[2]; at 50.0 µM
  growth inhibition: 38.9% (inactive)
[3]; [7]
  growth inhibition: 7% (inactive)
[3]; [8]
  growth inhibition: 71% (active)
[3]; at 50.0 µM
  growth inhibition: 77.2% (active)
[4]; [7]
  growth inhibition: 7% (inactive)
[4]; [8]
  growth inhibition: 77% (active)
[4]; at 50.0 µM
  growth inhibition: 31.8% (inactive)
[5]; [7]
  growth inhibition: 13% (inactive)
[5]; [8]
  growth inhibition: 75% (active)
[5]; at 50.0 µM
  growth inhibition: 28.9% (inactive)
[6]; [7]
  growth inhibition: 12% (inactive)
[6]; [8]
  growth inhibition: 78% (active)
[6]; at 50.0 µM
  growth inhibition: 86.7% (active)

## CCCC[CH2][Sn]([CH2]CCCC)[CH2]CCCC.CCCC[CH2][Sn]([CH2]CCCC)[CH2]CCCC
[1]; [7]
  growth inhibition: 78% (active)
[1]; [8]
  growth inhibition: 99% (active)
[1]; at 50.0 µM
  growth inhibition: 99.2% (active)
[2]; [7]
  growth inhibition: 61% (inactive)
[2]; [8]
  growth inhibition: 100% (active)
[2]; at 50.0 µM
  growth inhibition: 99.5% (active)
[3]; [7]
  growth inhibition: 67% (inactive)
[3]; [8]
  growth inhibition: 100% (active)
[3]; at 50.0 µM
  growth inhibition: 99.5% (active)
[4]; [7]
  growth inhibition: 8% (inactive)
[4]; [8]
  growth inhibition: 99% (active)
[4]; at 50.0 µM
  growth inhibition: 98.8% (active)
[5]; [7]
  growth inhibition: 20% (inactive)
[5]; [8]
  growth inhibition: 100% (active)
[5]; at 50.0 µM
  growth inhibition: 98.8% (active)
[6]; [7]
  growth inhibition: 46% (inactive)
[6]; [8]
  growth inhibition: 100% (active)
[6]; at 50.0 µM
  growth inhibition: 99.1% (active)

## ClC1=C(Cl)C2(Cl)C(C3CO3)CC1(Cl)C2(Cl)Cl (configuration not stated)
[1]; [7]
  growth inhibition: 0% (inactive)
[1]; [8]
  growth inhibition: 10% (inactive)
[1]; at 50.0 µM
  growth inhibition: 76.1% (active)
[2]; [7]
  growth inhibition: -1% (inactive)
[2]; [8]
  growth inhibition: 11% (inactive)
[2]; at 50.0 µM
  growth inhibition: 69.3% (inactive)
[3]; [7]
  growth inhibition: -2% (inactive)
[3]; [8]
  growth inhibition: 12% (inactive)
[3]; at 50.0 µM
  growth inhibition: 90.8% (active)
[4]; [7]
  growth inhibition: -12% (inactive)
[4]; [8]
  growth inhibition: -13% (inactive)
[4]; at 50.0 µM
  growth inhibition: 34.4% (inactive)
[5]; [7]
  growth inhibition: 4% (inactive)
[5]; [8]
  growth inhibition: 28% (inactive)
[5]; at 50.0 µM
  growth inhibition: 89.7% (active)
[6]; [7]
  growth inhibition: 0% (inactive)
[6]; [8]
  growth inhibition: 18% (inactive)
[6]; at 50.0 µM
  growth inhibition: 55.9% (inactive)

## N=C(N)c1ccccc1
[1]; [7]
  growth inhibition: 12% (inactive)
[1]; [8]
  growth inhibition: 79% (active)
[1]; at 50.0 µM
  growth inhibition: -2.25% (inactive) and 80.2% (active)
[2]; [7]
  growth inhibition: -1% (inactive)
[2]; [8]
  growth inhibition: 20% (inactive)
[2]; at 50.0 µM
  growth inhibition: 5.4% (inactive) and 2.1% (inactive)
[3]; [7]
  growth inhibition: 2% (inactive)
[3]; [8]
  growth inhibition: 23% (inactive)
[3]; at 50.0 µM
  growth inhibition: -1.6% (inactive) and 17.9% (inactive)
[4]; [7]
  growth inhibition: 6% (inactive)
[4]; [8]
  growth inhibition: 13% (inactive)
[4]; at 50.0 µM
  growth inhibition: -0.6% (inactive) and 49.5% (inactive)
[5]; [7]
  growth inhibition: -2% (inactive)
[5]; [8]
  growth inhibition: 8% (inactive)
[5]; at 50.0 µM
  growth inhibition: 6.9% (inactive) and 25.4% (inactive)
[6]; [7]
  growth inhibition: -2% (inactive)
[6]; [8]
  growth inhibition: 22% (inactive)
[6]; at 50.0 µM
  growth inhibition: -14.5% (inactive) and 46.6% (inactive)

## c1ccc2c(c1)[nH]c1c2cc[n+]2cc3c(cc12)CCCC3
[1]; [7]
  growth inhibition: 30% (inactive) and 19% (inactive)
[1]; [8]
  growth inhibition: 79% (active) and 97% (active)
[1]; at 50.0 µM
  growth inhibition: 89.2% (active) and 91.5% (active)
[2]; [7]
  growth inhibition: 51% (inactive) and 19% (inactive)
[2]; [8]
  growth inhibition: 85% (active) and 97% (active)
[2]; at 50.0 µM
  growth inhibition: 89.6% (active) and 91.6% (active)
[3]; [7]
  growth inhibition: 45% (inactive) and 26% (inactive)
[3]; [8]
  growth inhibition: 97% (active) and 98% (active)
[3]; at 50.0 µM
  growth inhibition: 91.9% (active)
[4]; [7]
  growth inhibition: 55% (inactive) and 26% (inactive)
[4]; [8]
  growth inhibition: 97% (active) and 89% (active)
[4]; at 50.0 µM
  growth inhibition: 83.2% (active)
[5]; [7]
  growth inhibition: 68% (inactive) and 33% (inactive)
[5]; [8]
  growth inhibition: 96% (active) and 98% (active)
[5]; at 50.0 µM
  growth inhibition: 91.3% (active)
[6]; [7]
  growth inhibition: 29% (inactive) and 27% (inactive)
[6]; [8]
  growth inhibition: 89% (active) and 98% (active)
[6]; at 50.0 µM
  growth inhibition: 88.7% (active) and 86.2% (active)

## CC1(C)OC2OC3C(CN(CCCl)Cc4ccccc4)OC(c4ccccc4)OC3C2O1 (configuration not stated)
[1]; [7]
  growth inhibition: 5% (inactive)
[1]; [8]
  growth inhibition: 18% (inactive)
[1]; at 50.0 µM
  growth inhibition: 5.3% (inactive)
[2]; [7]
  growth inhibition: -26% (inactive)
[2]; [8]
  growth inhibition: -4% (inactive)
[2]; at 50.0 µM
  growth inhibition: 8.75% (inactive)
[3]; [7]
  growth inhibition: -10% (inactive)
[3]; [8]
  growth inhibition: 31% (inactive)
[3]; at 50.0 µM
  growth inhibition: -0.9% (inactive)
[4]; [7]
  growth inhibition: -2% (inactive)
[4]; [8]
  growth inhibition: -1% (inactive)
[4]; at 50.0 µM
  growth inhibition: 33.8% (inactive)
[5]; [7]
  growth inhibition: 0% (inactive)
[5]; [8]
  growth inhibition: 23% (inactive)
[5]; at 50.0 µM
  growth inhibition: -2.9% (inactive)
[6]; [7]
  growth inhibition: -23% (inactive)
[6]; [8]
  growth inhibition: 49% (inactive)
[6]; at 50.0 µM
  growth inhibition: 14.2% (inactive)

## CCOC(=O)C1C2OC(=O)C(C(=O)C2CN(CCCl)CCCl)C1C1CC=C(CC2=CCC(C3C4C(=O)OC(C(CN(CCCl)CCCl)C4=O)C3C(=O)OCC)CC2)CC1 (configuration not stated)
[1]; [7]
  growth inhibition: 96% (active)
[1]; [8]
  growth inhibition: 97% (active)
[1]; at 50.0 µM
  growth inhibition: 53.5% (inactive)
[2]; [7]
  growth inhibition: 84% (active)
[2]; [8]
  growth inhibition: 99% (active)
[2]; at 50.0 µM
  growth inhibition: 57.2% (inactive)
[3]; [7]
  growth inhibition: 68% (inactive)
[3]; [8]
  growth inhibition: 96% (active)
[3]; at 50.0 µM
  growth inhibition: 57.1% (inactive)
[4]; [7]
  growth inhibition: 93% (active)
[4]; [8]
  growth inhibition: 96% (active)
[4]; at 50.0 µM
  growth inhibition: 54.1% (inactive)
[5]; [7]
  growth inhibition: 49% (inactive)
[5]; [8]
  growth inhibition: 97% (active)
[5]; at 50.0 µM
  growth inhibition: 49.5% (inactive)
[6]; [7]
  growth inhibition: 95% (active)
[6]; [8]
  growth inhibition: 98% (active)
[6]; at 50.0 µM
  growth inhibition: 65.3% (inactive)

## [C-]#[O+].[C-]#[O+].[Ir].[O-]c1ccc2ccccc2c1N=Nc1ccccc1
[1]; [7]
  growth inhibition: -4% (inactive)
[1]; [8]
  growth inhibition: -4% (inactive)
[1]; at 50.0 µM
  growth inhibition: 74.5% (active)
[2]; [7]
  growth inhibition: -11% (inactive)
[2]; [8]
  growth inhibition: -11% (inactive)
[2]; at 50.0 µM
  growth inhibition: 69.5% (inactive)
[3]; [7]
  growth inhibition: 15% (inactive)
[3]; [8]
  growth inhibition: 15% (inactive)
[3]; at 50.0 µM
  growth inhibition: 62.1% (inactive)
[4]; [7]
  growth inhibition: -2% (inactive)
[4]; [8]
  growth inhibition: -2% (inactive)
[4]; at 50.0 µM
  growth inhibition: 50.7% (inactive)
[5]; [7]
  growth inhibition: -20% (inactive)
[5]; [8]
  growth inhibition: -20% (inactive)
[5]; at 50.0 µM
  growth inhibition: 55.1% (inactive)
[6]; [7]
  growth inhibition: -18% (inactive)
[6]; [8]
  growth inhibition: -18% (inactive)
[6]; at 50.0 µM
  growth inhibition: 69.5% (inactive)

## O=[N+]([O-])c1ccccc1
[1]; [7]
  growth inhibition: 11% (inactive)
[1]; [8]
  growth inhibition: 75% (active)
[1]; at 50.0 µM
  growth inhibition: 79.2% (active)
[2]; [7]
  growth inhibition: 3% (inactive)
[2]; [8]
  growth inhibition: 10% (inactive)
[2]; at 50.0 µM
  growth inhibition: -0.5% (inactive)
[3]; [7]
  growth inhibition: 3% (inactive)
[3]; [8]
  growth inhibition: 17% (inactive)
[3]; at 50.0 µM
  growth inhibition: 27.1% (inactive)
[4]; [7]
  growth inhibition: 4% (inactive)
[4]; [8]
  growth inhibition: 4% (inactive)
[4]; at 50.0 µM
  growth inhibition: 35.5% (inactive)
[5]; [7]
  growth inhibition: 2% (inactive)
[5]; [8]
  growth inhibition: 12% (inactive)
[5]; at 50.0 µM
  growth inhibition: 13.3% (inactive)
[6]; [7]
  growth inhibition: 6% (inactive)
[6]; [8]
  growth inhibition: 19% (inactive)
[6]; at 50.0 µM
  growth inhibition: 39.2% (inactive)
